# LmPK inhibitor: LmPK (Leishmania mexicana) enzyme inhibition; 0.37% of 290,000 active; Potency, µM (highest dose often 57.5 µM), without a hit: at the top dose activity change, negative = inhibition, hits mostly inhibitors; AID 1721; purified LmPK, Kinase-Glo ATP luminescence, 1 h; Q27686
#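 Purified LmPK (0.1 nM) with 0.5 mM PEP and 0.1 mM ADP in imidazole buffer pH 7.2 with MgCl2/KCl, 1 h at room temperature. ATP formed was read by luciferase luminescence and normalized to no-enzyme and uninhibited controls.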
# FBPA Giardia inh: Giardia lamblia aldolase inhibition; A8B2U2; purified Giardia FBPA; Potency, µM (top dose mostly 59.6 µM), for the others: top-dose activity, negative = inhibition, hits mostly inhibitors; 0.71% of 290,000 active; AID 2451; further: nearly all actives have a fitted effect of over 55% in size
#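 Giardia FBPA (40 nM reagent) was preincubated 10 min at RT with compound (up to 57.5 uM final), then substrate plus GAPDH/TPI/NAD/arsenate coupling system with diaphorase/resazurin was added; resorufin fluorescence (525/598 nm) was read after 20 min.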
# AmpC inh detg: AmpC beta-lactamase inhibition with detergent present. AmpC hydrolysis of nitrocefin, absorbance 480 nm, 0.01% Triton. Potency, µM (doses to about 114 µM), for inactives: at the highest dose activity change, negative = inhibition, hits mostly inhibitors. 0.041% of 370,000 active;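 further: 0% = no-compound wells and -100% = no-enzyme wells; nearly all actives have a fitted effect of over 25% in size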
# Target sequence (P00811 whole entry, looked up): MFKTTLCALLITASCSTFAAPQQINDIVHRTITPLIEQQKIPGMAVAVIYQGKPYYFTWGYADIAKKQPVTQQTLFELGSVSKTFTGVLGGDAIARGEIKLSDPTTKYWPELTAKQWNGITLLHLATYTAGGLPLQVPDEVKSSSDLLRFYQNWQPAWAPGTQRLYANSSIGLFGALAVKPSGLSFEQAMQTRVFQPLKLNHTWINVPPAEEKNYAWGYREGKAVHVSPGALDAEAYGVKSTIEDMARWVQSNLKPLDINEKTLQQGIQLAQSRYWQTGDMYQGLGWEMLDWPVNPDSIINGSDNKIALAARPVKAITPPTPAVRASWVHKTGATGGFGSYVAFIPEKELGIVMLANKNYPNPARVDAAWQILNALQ
#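 AmpC (5.3 nM in the dispensed reagent) in 20 mM phosphate pH 7.0 with 0.01% (detergent screen) or 0.0001% Triton X-100 was preincubated with compounds for 15 min at room temperature. Nitrocefin was then added from an 800 uM solution, and hydrolysis was followed at 480 nm.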
# AMA1-RON2 inh: AMA1-RON2 (P. falciparum) interaction inhibition | AlphaScreen AMA1-biotinylated RON2 peptide binding | Potency, µM (titrated, usually from 58.2 µM), for inactives: at the top dose activity change, negative = inhibition, usual class: inhibitors | 0.2% of 360,000 active;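 further: 0% = vehicle wells and -100% = peptide control; nearly all actives have a fitted effect of over 45% in size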
#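 AMA1 (3D7) with his tag at 25 nM final met compounds first, then biotinylated RON2 peptide at 25 nM; detection used donor plus acceptor beads, 10 µg/mL apiece, read by AlphaScreen after 30 min at room temperature.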
# AmpC inh no detg: inhibitors of E. coli AmpC beta-lactamase without detergent; P00811; AmpC nitrocefin hydrolysis, absorbance 480 nm, 0.0001% Triton; 0.52% of 330,000 active; Potency, µM (doses to about 57.1 µM), for inactives: at the highest dose activity change, negative = inhibition, hits mostly inhibitors;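 further: plate controls were no compound for no effect and no enzyme for full effect; nearly all actives have a fitted effect of over 20% in size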
#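 20 mM phosphate pH 7.0 + 0.01% (detergent screen) or 0.0001% Triton X-100; 5.3 nM AmpC reagent; cpd preinc 15 min RT; nitrocefin (800 uM stock) to start; A480 q20 s × 4 min; Activity was normalised to no-enzyme and no-compound control wells.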
# Starred values were filed as active, the others as inactive; u = inconclusive; x = not tested or not shown; [ ] = remark or other dose. In the library only some 1.3% were active in any assay of this set; here they are far more common. The call rests on the fitted dose curve; in most records, active means well fitted curve in the direction sought with a large enough effect; inconclusive means small, poorly fitted or top-dose-only effect, or another doubt; inactive means no such curve, though single readings can be large; an effect the other way counts as inactive or inconclusive. Unless noted, on the % scale 0 is the no-effect control and ±100 the full control effect; potency means the concentration at half of the fitted maximal effect.
SMILES,LmPK inhibitor,FBPA Giardia inh,AmpC inh detg,AMA1-RON2 inh,AmpC inh no detg
O=C(COC(=O)c1c(F)cccc1F)NC(=O)NCc1ccccc1,x,x,x,-14.7%,x
CCC1CCCCN1S(=O)(=O)c1cc(C(=O)Nc2ccc(C)c(F)c2)ccc1F (configuration not stated),x,x,8.1%,x,x
Cc1ccc(NC(=O)c2cc(S(=O)(=O)N3CCCCC3)c[nH]2)cc1F,-8.6%,-5.4%,-14.9%,5.4%,-27.3%
O=S1(=O)C[C@H](N2CCCC2)[C@@H](COCc2ccccc2)N1,x,x,x,0.0%,x
O=C1NN=C2CCCCCC12 (configuration not stated),x,x,x,5.8%,x
Cc1nn(-c2nc3ccccc3[nH]2)c(=O)c2ccccc12,7.08µM*,-5.1%,u,-1.5%,-20.2%[11.4 µM]
Clc1ccc(/C=C/c2nc3ccccc3[nH]2)cc1,8.91µM*,-11.7%,u,8.0%,-44.2%
CCNC(=O)C1CCCN(C(=O)Cc2ccc3ccccc3c2)CC1 (configuration not stated),x,x,x,18.5%,x
CC(OC(=O)C1=Cc2ccccc2OC1)C(=O)NC1CCCC1 (configuration not stated),2.9%,1.4%,2.2%,-15.0%,0.159µM*
O=C(Nc1nnc([C@@H]2C[C@H](O)[C@@H](CO)O2)s1)c1cccc(Cl)c1,x,x,x,19.9%,x
Cc1cc(NC(=O)c2ccoc2C)ccc1Br,x,x,-6.8%,-1.8%,-26.6%
CCOc1ccc(-c2cc(C(=O)Oc3ccc(C#N)cc3)no2)cc1,x,x,13.8%,x,x
O=[N+]([O-])/C=C/c1cn(Cc2ccc(F)cc2)c2ccccc12,2.3%,-3.4%,u,-22.5%,17.8µM*
COc1ccc(/C=C/C(=O)NC(=S)NNC(=O)[C@H]2C[C@@H]2c2ccccc2)cc1OC,8.2%,16.2%,-3.1%,129.6%,7.08µM*
CCOc1ccc2nc(/N=C/c3c(C)[nH]n(-c4ccc(C)cc4)c3=O)sc2c1,14.1µM*,20.5%,u,0.9%,-6.2%
N#Cc1c(-c2c(Cl)cccc2Cl)noc1/C=C/Nc1ccc(C(=O)O)cc1,2.4%,12.9%,2.2%,13.8%,17.8µM*
O=C(CCc1ccccc1)NNC(=O)CCc1ccccc1,0.2%,12.0%,0.2%,61.3%,-10.5%
Cc1ccc(S(=O)(=O)NC(=O)C2(C)CCN2C(=O)C2CCCCC2)nc1 (configuration not stated),x,x,x,56.1%,x
COc1ccc(NC(=O)COc2cccc3c2CCN(C)C3=O)c(OC)c1,0.7%,x,2.0%,-8.2%,43.4%
NS(=O)(=O)c1ccc(N/N=C/c2ccc(O)c(O)c2O)c([N+](=O)[O-])c1,-5.9%,7.92µM*,-13.2%,u,7.08µM*
CN1CCN(C(=S)c2ccc(-c3cccc(Cl)c3Cl)o2)CC1,1.6%,-3.4%,u,14.1µM*,162.0%
O=C(COc1ccccc1)Nc1ccc(S(=O)(=O)N2CCCCCC2)cc1,-0.8%,0.8%,4.9%,-18.8%,-49.4%

# Screens from PubChem.
